Source: PubChem BioAssay
Compounds with a hit are over-represented: about 5.4% of the library has one in this group of screens.
Calb FLC = C. albicans growth inhibition with fluconazole, primary screen, CaCi-2 strain, Alamar Blue fluorescence. AID 1979, 2009. C. albicans CaCi-2 (fluconazole-resistant clinical isolate) + fluconazole, 48 h. growth inhibition, % (concentration not given with the values). actives 0.57% (n = 300,000);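 active = growth inhibition above about 58% in most replicates, limit read from the data, passing the limit was not always enough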;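 note: all wells also contain fluconazole at 8 µg/ml as a sub-toxic cotreatment; 0% = median of DMSO wells and 100% = median of geldanamycin control wells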
Beta apoptosis = inhibitors of cytokine-induced beta cell apoptosis, primary screen, luminescence; INS-1E cytokine-induced death, ATP luminescence, 48 h; percent of positive-control rescue, neutral wells zero; protection from apoptosis, % (test concentration not listed); actives 0.8% (n = 300,000); AID 435005, 2010;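 active = Every replicate reaches about 75%, or at least half do and their mean reaches it too, limit read from the data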;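 note: 0% = cytokine-treated negative control wells and 100% = positive control rescue; higher means more ATP so stronger rescue from cytokine killing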
MPTP inh = mitochondrial permeability transition pore inhibitors, primary screen, biochemical, isolated mouse mitochondria, absorbance; AID 602449, 2012; Ca2+ swelling absorbance, 30 min; actives 1.4% (n = 360,000); inhibition, % at 10 µM;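 active = inhibition of 50% or more, scaled per plate between neutral and stimulator controls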;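 note: 0% = DMSO wells given calcium and 100% = 1 mM EGTA wells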
Mdm2 MdmX PPI = inhibitors of human Mdm2-MdmX association, primary screen, cell-based, luminescence, split luciferase, SaOS-2, uHTS; Protein Mdm4 (Homo sapiens) + E3 ubiquitin-protein ligase Mdm2 (Homo sapiens), …; SaOS-2 split-luciferase Mdm2/MdmX complementation; inhibition, % at 8 µM; actives 3% (n = 330,000);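 active = inhibition of at least 50% at 8 µM in the primary screen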
Target sequence (O15151 whole entry, looked up): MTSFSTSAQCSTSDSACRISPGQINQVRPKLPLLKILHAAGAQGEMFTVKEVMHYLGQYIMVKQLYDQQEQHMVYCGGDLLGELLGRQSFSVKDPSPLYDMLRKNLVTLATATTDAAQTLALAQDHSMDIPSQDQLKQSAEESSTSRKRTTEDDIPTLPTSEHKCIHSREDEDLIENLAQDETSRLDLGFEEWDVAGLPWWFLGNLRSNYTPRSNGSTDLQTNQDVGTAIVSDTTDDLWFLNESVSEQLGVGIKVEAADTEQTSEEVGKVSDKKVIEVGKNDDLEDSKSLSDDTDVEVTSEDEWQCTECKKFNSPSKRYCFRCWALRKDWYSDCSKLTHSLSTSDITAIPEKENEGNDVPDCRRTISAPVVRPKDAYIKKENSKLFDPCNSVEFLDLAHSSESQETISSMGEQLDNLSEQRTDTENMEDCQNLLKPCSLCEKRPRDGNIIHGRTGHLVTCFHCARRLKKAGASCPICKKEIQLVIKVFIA
Target sequence (Q00987 whole entry, looked up): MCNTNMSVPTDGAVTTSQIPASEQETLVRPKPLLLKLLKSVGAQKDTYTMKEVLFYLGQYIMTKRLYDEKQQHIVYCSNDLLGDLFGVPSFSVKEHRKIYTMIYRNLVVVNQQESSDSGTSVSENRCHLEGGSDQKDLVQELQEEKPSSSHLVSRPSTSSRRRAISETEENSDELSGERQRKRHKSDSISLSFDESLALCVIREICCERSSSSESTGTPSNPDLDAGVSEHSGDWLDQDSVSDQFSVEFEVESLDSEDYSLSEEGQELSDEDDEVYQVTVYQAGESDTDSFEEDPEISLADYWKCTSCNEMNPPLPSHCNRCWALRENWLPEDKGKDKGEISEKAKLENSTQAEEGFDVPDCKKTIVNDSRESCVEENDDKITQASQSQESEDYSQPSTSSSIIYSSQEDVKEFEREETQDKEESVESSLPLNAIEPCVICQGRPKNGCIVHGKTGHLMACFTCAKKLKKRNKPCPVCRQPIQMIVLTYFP
SKKanGAS inh = S. pyogenes SKKanGAS growth inhibitors in kanamycin, primary screen, streptokinase expression inhibitor project, SKKanGAS strain, BacTiter-Glo luminescence | 6 h | actives 1.3% (n = 300,000) | inhibition, % at 7.5 µM;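 active = mean replicate score, as percent of positive control median, at least 50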;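 note: strain carries kanamycin resistance gene driven by streptokinase promoter and grows in 40 µg/ml kanamycin; loss of luminescence reflects streptokinase promoter inhibition or plain growth inhibition; 0% = median of DMSO wells and 100% = positive control at its reference dose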
CSC inhib = cancer stem cell viability inhibitors, primary screen, luminescence; AID 2717, 2010; inhibition, % at 7.5 µM; actives 1.1% (n = 300,000); cancer stem cell-like cells viability; in the data active = inhibition above about 75%; tested in HMLE shEcad cells
Mdm2 MdmX conf = Mdm2-MdmX complex disruptors, retested hits, confirmation, luminescence, single concentration | actives 55% (n = 10,000) | inhibition, % at 8 µM | Mdm2-MdmX binding, luminescent assay | shares compounds with Mdm2 MdmX PPI | AID 489028, 2010; in the data active = inhibition above about 40%
Full FLuc ctr = full-length luciferase signal inhibition, confirmation, counter-screen for Mdm2/MdmX interaction inhibitor project, cell-based, single concentration, SaOS-2 | shares compounds with Mdm2 MdmX PPI | SaOS-2 full-length luciferase counterscreen, luminescence | inhibition, % at 8 µM | actives 77% (n = 6,200) | AID 504607, 2011;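 active = mean inhibition at 8 µM reaching about 37%, which flags the compound as non-specific, limit read from the data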;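 note: p53-null SaOS-2 cells with luciferase driven by a doxycycline-inducible promoter; compound on cells about two nights before reading with doxycycline added after day one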
Active calls of the source: *; ? = inconclusive; . = no result given; ! = a repeat was not active.

SMILES	Calb FLC	Beta apoptosis	MPTP inh	Mdm2 MdmX PPI	SKKanGAS inh	CSC inhib	Mdm2 MdmX conf	others
Cc1ccc(C(=O)NC(=S)Nc2ccc(NC(=O)c3cccs3)cc2)cc1[N+](=O)[O-]	-2.4	16.9	3.5	48.0	44.6	-8.0	.
CCN(CC)S(=O)(=O)c1ccc(C(=O)NNC(=O)C2CCN(S(=O)(=O)c3ccc(Cl)cc3)CC2)cc1	-0.6	0.9	1.2	14.5	10.7	-8.9	.
O=C(CN1C(=O)c2ccccc2S1(=O)=O)Nc1ncc(Cl)cc1Cl	.	1.6	-1.0	84.4*	.	-8.1	69.5*	Full FLuc ctr=64.0*
Cc1ccc(CN2CCNC(=O)C2CC(=O)N(Cc2c(C)nn(C)c2C)C2CC2)o1 (configuration not stated)	-4.2	-1.9	-2.0	12.5	-0.9	-7.2	.
COCCNC(=O)CN(C(=O)CCC(=O)Nc1cc(C)on1)c1cccc(C)c1C	-1.3	-6.9	0.0	10.2	5.2	-10.5	.
COc1cccc(C(=O)c2ncc(C(F)(F)F)cc2Cl)c1	31.4	-2.0	-1.0	1.8	3.4	-10.4	.
Cn1nnnc1Sc1ncnc2scc(-c3ccccc3C(F)(F)F)c12	.	-5.2	-1.4	39.3	.	25.3	.
Cc1nc2sc(C(N)=O)c(N)c2c2c1CCCC2	27.2	-6.7	0.7	87.0*	-6.9	5.3	88.7*	Full FLuc ctr=49.0*
Cc1ccc(C)c(NC(=S)N=Nc2c(O)n(C)c3ccc(S(=O)(=O)N4CCOCC4)cc23)c1	-6.0	47.8	2.2	66.5*	-13.4	31.1	45.3*	Full FLuc ctr=59.3*
Cc1nc2c3cc(F)ccc3n(Cc3ccccc3F)c2s1	35.8	-2.5	2.5	59.4*	11.1	55.0	45.4*	Full FLuc ctr=78.5*
CCCCCC(=O)N1C[C@H](O)[C@@H](n2cc(COC(=O)c3ccccc3)nn2)C[C@@H]1c1ccccc1	.	.	-0.5	.	.	.	.
CCOC(=O)c1c(C)noc1CP(=O)(c1ccccc1)c1ccccc1	5.1	-1.8	4.2	-24.0	-7.0	.	.
CC1(C)N=C(N)N=C(N)N1c1ccc(OCC(=O)N2CCOCC2)cc1	.	.	-0.2	.	.	.	.
C/C(CC(=O)Nc1ccc(C)c(Cl)c1)=N\NC(=O)c1ccco1	?	.	0.4	-18.6	3.0	-4.4	.
O=C(c1ccc(F)cc1)C(CN1CCOCC1)c1ccccc1 (configuration not stated)	2.9	.	-0.9	63.9*	-4.6	.	42.6*	Full FLuc ctr=38.2*
Cc1nc(NC(=O)/C=C/c2ccccc2)sc1C(=O)Nc1ccc(Cl)cc1	26.8	2.8	-3.0	50.5*	3.8	-10.7	39.6	Full FLuc ctr=53.4*
CCOC(=O)c1ccc(CC2S/C(=C(\C#N)C(C)=O)NC2=O)cc1 (configuration not stated)	1.4	-0.8	0.8	4.3	15.7	11.9	.
Oc1ccccc1/C=N/[n+]1ccccc1	-6.7	2.3	1.3	52.6*	-3.6	0.6	52.9*	Full FLuc ctr=120.6*
Cc1ccc(N=Nc2c(N)nn3c(N)c(C#N)c(C)nc23)cc1	31.7	-0.4	0.1	61.4*	-2.5	-4.4	59.1*	Full FLuc ctr=48.5*
Cc1cc(C(=O)COC(=O)c2cccnc2Cl)c(C)n1CC1CCCO1 (configuration not stated)	11.0	8.3	1.8	79.1*	10.4	-14.6	81.5*	Full FLuc ctr=97.4*
CCn1c(=O)cc(SCC(=O)NCc2ccco2)c2ccccc21	7.1	-4.7	0.9	.	1.8	.	.
COc1ccc(Nc2nc(N)c(C(=O)c3ccc(OC)cc3)s2)cc1	45.2	-16.2	0.6	50.3*	12.2	45.9	59.1*	Full FLuc ctr=59.5*
COc1cc(O)cc(O)c1C(=O)/C=C/c1ccccc1	10.0	0.8	1.8	51.7*	4.6	34.2	29.0
CCCC(=O)Nc1nc2ccc(S(N)(=O)=O)cc2s1	0.2	-5.9	-2.2	16.9	-2.7	-17.4	.
COc1ccc(S(=O)(=O)Nc2ccccn2)cc1C	-8.4	.	-2.0	5.2	4.1	-3.0	.
SMILES	Calb FLC	Beta apoptosis	MPTP inh	Mdm2 MdmX PPI	SKKanGAS inh	CSC inhib	Mdm2 MdmX conf	others
COc1ccc(OC)c(Nc2c3ccccc3nc3ccccc23)c1	16.6	22.0	3.6	73.4*	0.5	?	65.0*	Full FLuc ctr=60.2*
Cn1c2c(c(=O)n(C)c1=O)C(c1ccc(C(F)(F)F)cc1)CC(=O)N2 (configuration not stated)	-8.3	6.2	-1.7	-13.7	4.2	3.4	.
COc1ccc(CNc2ncc(-c3ccc(F)cc3)n2C)c2ccccc12	-14.3	-1.6	3.8	56.7*	22.4	8.2	25.3
CCn1c(=O)oc2cc(NC(=O)CCl)ccc21	4.3	1.8	-1.6	66.2*	-0.2	-11.8	32.3
COc1ccc(C2CC(=O)N(C)c3ccccc3S2)cc1 (configuration not stated)	?	-10.1	1.6	67.8*	3.6	-3.3	46.8*	Full FLuc ctr=96.9*
O=C(N/N=C/c1ccc(Cl)cc1Cl)c1cccc(N2CCCC2=O)c1	27.1	5.6	0.3	3.7	-8.4	4.1	.
CC(C)N(Cc1ccccc1)C(=O)COC(=O)c1cnc(Cl)c(Cl)c1	.	5.5	-1.2	63.4*	.	.	8.9
O=C(COC(=O)c1ccccc1[N+](=O)[O-])c1ccc2c(c1)OCO2	-1.9	-8.9	-1.6	53.1*	-2.1	-12.1	82.9*	Full FLuc ctr=148.2*
CC1CCC2(CC1)NC(=O)N(CC(=O)N1CC(C)CC(C)C1)C2=O (configuration not stated)	.	-1.0	-0.9	22.2	.	-15.3	.
CC1(C(=O)NCc2ccccc2)CSCC(=O)N1C1CCN(Cc2ccccc2)CC1 (configuration not stated)	.	.	0.1	.	.	.	.
Cc1ccn2c(NC3CCCC3)c(-c3ccncc3)nc2c1	-33.2	-4.8	2.4	-26.4	0.6	-7.9	.
Cn1c2ccccc2c(=O)c2c(=O)n(-c3ccccc3)c(-c3ccc(C(C)(C)C)cc3)nc21	18.3	7.9	17.7	88.8*	22.8	-18.3	78.6*	Full FLuc ctr=54.6*
FC(F)(F)c1cc(C(F)(F)F)c2ccc(N3CCN(c4ncccn4)CC3)nc2n1	14.4	1.5	-0.9	57.6*	6.7	0.8	-7.6
CCCCCCCCCCOC(=O)Cn1c(COc2ccc(OC)cc2)[n+](C)c2ccccc21	-11.1	113.8*	-2.2	85.1*	13.1	102.9*!	75.9*	Full FLuc ctr=20.6
